# Test results as given in PubChem BioAssay AID504834 (National Center for Advancing Translational Sciences (NCATS), 2011).
# Where “and” joins values, the source holds several entries; their conditions need not be identical. Equal entries are not always repeated. In all, about 320,000 compounds went through this assay and about 22,000 (6.9%) were called active. Inconclusive results (about 27%) are left out. The sample holds actives, similar compounds and a random draw of the others, so the mix is not that of the screen. Calls come from the whole dose curve; as a rule, active = well fitted inhibition curve with a large enough effect; inconclusive = small, poorly fitted or top-dose-only effect, or another doubt; inactive = no such curve, though single readings can be large or run the other way. The source holds several records for some structures; these can differ, active in one and inactive in another.
# Assay: Primary qHTS for delayed death inhibitors of the malarial parasite plastid, 96 hour incubation
# Settings: P. falciparum luciferase reporter growth; series mostly up to 28.7 µM; activity change, negative = inhibition: at the top concentration
# Summary of the method: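 P. falciparum expressing integrated firefly luciferase grown in erythrocytes (2% hematocrit, 0.05% parasitemia final) with compounds for 96 hours at 37 C, 5% CO2. Growth inhibition read as loss of luminescence after adding luciferase detection reagent.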
# % is set by controls: 0 for no effect and ±100 for the full control effect; potency is the fitted concentration of half-maximal effect.
SMILES,"activity change, negative = inhibition",Potency
CCCCCN(C(=O)CCC(=O)OCC(=O)NCc1ccc(OC)cc1)c1c(N)n(CCCC)c(=O)[nH]c1=O,26.9% (inactive),
COC(=O)c1ccc(S(=O)(=O)NCc2ccccc2)n1C,70.9% (inactive),
COC(=O)CN1C(=O)[C@H]2[C@@H](/C=C/c3ccccc3)N3C(=O)CN(CC4CC4)C(=O)[C@@]3(Cc3ccccc3)[C@H]2C1=O,25.2% (inactive),
Cc1ccc(-c2noc(CCC(=O)Nc3ccccc3N3CCN(C)CC3)n2)cc1,-10.9% (inactive),
OC(c1ccccc1)C(CN1CCOCC1)c1ccccc1 (stereo not given),-25.2% (inactive),
COc1ccc(C(CNC(=O)c2cccc(S(=O)(=O)Nc3ccccc3Cl)c2)N2CCOCC2)cc1 (stereo not given),-29.2% (inactive),
CCCCn1c(N)c(N(CC(C)C)C(=O)C2CSC3(C)CCC(=O)N23)c(=O)[nH]c1=O (stereo not given),-3.49% (inactive),
COCCCNC(=O)Cn1c(=O)n(Cc2ccccc2Cl)c(=O)c2cc(OC)c(OC)cc21,33.6% (inactive),
Cc1ccc(NC(=O)CCCNC(=O)c2ccc(Cl)cc2)cc1S(=O)(=O)N1CCCCC1,29.9% (inactive),
COc1ccc(C(=O)Oc2cc(/C=N/NS(=O)(=O)c3ccc(C)cc3)ccc2OC)cc1,55.1% (inactive),
COc1cc(N2C(=O)CC3(CCCC3)CC2=O)cc(OC)c1OC,11.1% (inactive),
CCOC(=O)CSc1nc2c(c(=O)n(C)c(=O)n2C)n1Cc1ccccc1F,74% (inactive),
CCOC(=O)c1ccc(NC(=O)c2ccc(NC(=O)C3CCCO3)cc2)cc1 (stereo not given),-3.56% (inactive),
Cn1c(SCC(=O)OC2CCCCC2)nnc1-c1ccc(S(=O)(=O)N2CCCC2)cc1,,2.33 µM (active)
O=C(NCc1ccncc1)C1CCCN(S(=O)(=O)c2ccc(Br)cc2)C1 (stereo not given),19.8% (inactive),
O=C(COC(=O)c1cccs1)Nc1ccccc1Cl,10.8% (inactive),
COc1cccc(C(=O)N/N=C(\C)c2cccc(NC(=O)c3ccc(F)cc3)c2)c1OC,42.8% (inactive),
COc1ccc(C(=O)Nc2ccccc2C(=O)N/N=C/c2ccccc2OC)cc1,-12.8% (inactive),
CCOC(=O)c1ccccc1NC(=O)COC(=O)C(Cc1c[nH]c2ccccc12)NC(C)=O (stereo not given),6.94% (inactive),
CN(Cc1cccs1)C(=O)CN1C(=O)c2ccccc2S1(=O)=O,121% (inactive),
CC(C)COC(=O)C1C2C=CC3(CN(C(C)c4ccc(Br)cc4)C(=O)C13)O2 (stereo not given),,6.57 µM (active)
CCOC(=O)c1c(NC(=O)CSc2nnc(Cc3csc(N)n3)n2C)sc(C)c1C,18.3% (inactive),
Cc1cc(C)n2nc(SCC(=O)NC(=O)NCc3ccco3)nc2n1,2.98% (inactive),
CC(=O)NS(=O)(=O)c1ccc(NC(=O)/C=C/c2ccccc2Cl)cc1,2.7% (inactive),
O=C(CCN1CCN(C/C=C/c2ccccc2)CC1)Nc1ccccc1Cl,-27.3% (inactive),
CC(C)(C)C(=O)Nc1c(Br)c(C2CC2)nn1-c1ccccc1,-2.14% (inactive),
COc1ccc(/C=C(/NC(=O)c2ccco2)C(=O)Nc2ccc(C(C)=O)cc2)cc1,32.6% (inactive),

SMILES,"activity change, negative = inhibition",Potency
FC(F)(F)c1cccc(-c2nc(COc3ccc(Cl)cc3Cl)no2)c1,-2.32% (inactive),
O=C(COC(=O)c1ncc(Cl)c(Cl)c1Cl)NC1CCS(=O)(=O)C1 (stereo not given),2.18% (inactive),
CCOC(=O)c1nnn2c3ccccc3c(=O)n(C)c12,0% (inactive),
CCCCC(CCC(=O)Nc1ccc(C(=O)OCC)cc1)C(=O)O (stereo not given),-4.38% (inactive),
CCCCNc1nc2c(c(=O)[nH]c(=O)n2C)n1CCOc1ccccc1,-22.4% (inactive),
Cc1ccc(C)c(NS(=O)(=O)c2ccc(OCC(=O)NCc3cccnc3)cc2)c1,5.79% (inactive),
COc1cccc(NC(=O)NCCN2CCCCC2)c1,-37% (inactive),
O=C(Nc1ccccc1C(=O)N1CCOCC1)c1ccc(Cl)cc1,,13.1 µM (active)
CCOCCCNC(=O)c1ccc(CS(=O)(=O)c2cccc(C(F)(F)F)c2)o1,-15.9% (inactive),
Cc1ccccc1CSCCNC(=O)c1ccc(N(C)S(=O)(=O)c2ccccc2)cc1,5.36% (inactive),
c1ccc(-c2cc(N3CCCCC3)c3ccccc3n2)cc1,,9.28 µM (active)
CC(=O)N1CCc2cc(S(=O)(=O)NC3CCCCC3)ccc21,27.2% (inactive),
CN(C(=O)c1cccc(OC2CCN(S(=O)(=O)N(C)C)CC2)c1)C1CCOC1 (stereo not given),25.5% (inactive),
CC1(C)COC(c2cccn2Cc2ccccc2Cl)=N1,,9.28 µM (active)
CC(C)(C)c1ccc(CN2C(=O)c3ccccc3S2(=O)=O)cc1,101% (inactive),
COc1ccc(C2CC(c3cccs3)=Nc3ccccc3S2)cc1OC (stereo not given),11.8% (inactive),
COc1ccc(N(CC(=O)NC2CCCCC2)S(=O)(=O)c2c(C)[nH]c(=O)[nH]c2=O)cc1,,5.86 µM (active)
CCOc1ccc2[nH]c3nc(SCC(=O)NC4CCCC4)nnc3c2c1,58.3% (inactive),
CC(=O)N(Cc1cc(=O)[nH]c2ccccc12)c1ccc(C)cc1C,-0.0262% (inactive),
CC(C)c1csc(CN2CCC(CO)(Cc3ccccc3)CC2)n1,5.83% (inactive),
CC(=O)c1c(N2CCOCC2)nc(=S)n(Cc2ccccc2)c1C,,0.329 µM (active)
CCOc1ccc(C)cc1S(=O)(=O)NC1CCCCCC1,-19.9% (inactive),
Cc1ccc(COC(=O)CN2C(=O)NC3(CCCC3)C2=O)cc1,2.02% (inactive),
CNC(=O)C1CCN(S(=O)(=O)c2c(C)noc2/C=C/c2cccc(C)c2)CC1,,10.4 µM (active)
O=[N+]([O-])c1cccc2ncccc12,2.85% (inactive),
CCOC(=O)Cc1cc(=O)[nH]c(/N=C(\N)Nc2ccc(OC)cc2)n1,8% (inactive),
Cc1cc(C)nc(N2CCC(C(=O)Nc3ccc4c(c3)OCCO4)CC2)n1,,9.28 µM (active)

SMILES,"activity change, negative = inhibition",Potency
COc1ccccc1-c1nnc(SCC(=O)Nc2cc(C)on2)o1,,13.1 µM (active)
CCCNS(=O)(=O)c1ccc2c(c1)CCCN2C(C)=O,94.1% (inactive),
COc1ccccc1Oc1nc(-c2cccnc2)nc2ccccc12,-24.1% (inactive),
CCOC(=O)Cn1c(=O)n(Cc2ccc(OC)cc2)c(=O)c2cccnc21,28.9% (inactive),
CCOC(=O)C(=O)C1C(=O)Nc2ccccc21 (stereo not given),19% (inactive),
CCOC(=O)N1CCC(c2cc(=O)n(-c3ccccc3)[nH]2)CC1,0.756% (inactive),
CCOC(=O)[C@H]1[C@H]2COc3cc(OC)ccc3[C@@H]2N2C(=O)N(c3ccc(Br)cc3)C(=O)[C@@]12C,,11.7 µM (active)
CCc1cccc(NC(=O)COC(=O)c2cc(=O)c3ccccc3o2)c1,20.8% (inactive),
COc1cccc(N2CCN(CC(=O)Nc3ccnn3C3CCCC3)CC2)c1,-13.9% (inactive),
COc1ccc(CNC(=O)CNC(=O)c2sc3ccccc3c2Cl)cc1OC,0.724% (inactive),
C#CCOc1ccc(/C=C2/C(=O)ON=C2C)cc1OCC,-7.81% (inactive),
COc1cccc2[nH]c(C(=O)NCCc3ccccc3)cc12,30.1% (inactive),
O=C(O)C(c1ccccc1)N1C(=O)/C(=C\c2ccc(-c3cccc(Cl)c3)o2)SC1=S (stereo not given),-4.8% (inactive),
O=C(CCNC(=O)c1ccc(Br)cc1)Nc1cccc(S(=O)(=O)N2CCCCC2)c1,5.81% (inactive),
O=C(Cn1cc(C(=O)C2CC2)c2ccccc21)Nc1ccccc1Cl,15.4% (inactive),
COc1ccc(C2CC(c3cccs3)=NN2C(=O)CSc2nncs2)cc1OC (stereo not given),,10.4 µM (active)
CN1CCc2nc(SC(C(=O)O)c3ccccc3)c(C#N)c(-c3cccs3)c2C1 (stereo not given),2.82% (inactive),
COc1ccc(-n2cc(CN(C)Cc3n[nH]c(=O)[nH]3)c(-c3cccc(F)c3)n2)cc1,1.24% (inactive),
NC(=O)Nc1cccc(C(F)(F)F)c1,28.4% (inactive),
Cc1ccc(S(=O)(=O)N(C)CC(=O)NCC(c2ccc(F)cc2)N2CCOCC2)cc1 (stereo not given),,10.4 µM (active)
CCOC(=O)C1=C(O)/C(=C/c2cc(C)n(-c3ccccc3)c2C)N=C1C,,0.657 µM (active)
CCC(=O)N(C)C(c1ccccc1Cl)c1nnnn1-c1c(C)cccc1C (stereo not given),,9.28 µM (active)
CCOC(=O)N1CCN(C(=O)CSc2nc(=O)n3cccc(C)c3n2)CC1,8.94% (inactive),
CC(C)Oc1cccc(C(=O)C2CCCN(C3CCOCC3)C2)c1 (stereo not given),-13.1% (inactive),
Cc1ccc2c(c1)N(CC(=O)NCCc1ccc(Cl)cc1)C(=O)c1cccnc1O2,,10.4 µM (active)
CC(C)(CNC(=O)c1cc(=O)[nH]c2ccccc12)N1CCOCC1,-11.1% (inactive),
COc1ccccc1N1CCC(N2CCN(CC(C)(C)C)C(CCO)C2)CC1 (stereo not given),,0.465 µM (active)

SMILES,"activity change, negative = inhibition",Potency
CCCOc1ccc(Cc2c(O)nc(SC)[nH]c2=O)cc1C,-14.5% (inactive),
CC1(C)C2CCC1(CS(=O)(=O)NCCc1c[nH]c3ccccc13)C(=O)C2 (stereo not given),-23.1% (inactive),
Cc1cccc(NC(=O)CCN2CC(C)CC(C)C2)c1 (stereo not given),30.9% (inactive),
COc1ccc(C(=O)NC2CCN(C(=S)NCCc3ccccc3)CC2)cc1,29% (inactive),
COc1ccc(NC(=O)C2CCC(CNc3c(N4CCCCC4)c(=O)c3=O)CC2)c(OC)c1 (stereo not given),-15.3% (inactive),
CN=c1scc(-c2cc(OC)ccc2OC)n1/N=C/c1c(C)[nH]c2ccccc12,,6.57 µM (active)
Cc1ccc(N2CCN(c3ccc([N+](=O)[O-])cn3)CC2)c(C)c1,1.91% (inactive),
CC(=O)Nc1ccc(SC[C@H](Cc2ccccc2)N2CC[C@@H](C)CCC2=O)cc1,,3.29 µM (active)
Cc1nc2sccn2c(=O)c1S(=O)(=O)NCCc1ccccc1,0% (inactive),
CCCCNC(=O)CN1C(=O)NC(Cc2ccccc2)(Cc2ccccc2)C1=O,7.91% (inactive),
NC(=O)c1ccc(CN2CCC(Cc3ccccc3)CC2)cc1,-16.8% (inactive),
CC(=O)N(CC(O)CO)c1c(I)c(C(=O)NCC(O)CO)c(I)c(C(=O)NCC(O)CO)c1I (stereo not given),,inactive and 13.5 µM (active)
CCCn1c(N)c(C(=O)CSc2nc3ccccc3c(=O)n2-c2ccc(OC)cc2)c(=O)[nH]c1=O,76.7% (inactive),
CC(=O)Nc1ccc(NC(=O)CCN2C(=O)C3CC=CCC3C2=O)cc1 (stereo not given),7.9% (inactive),
CCn1c(C(O)c2cc(OC)ccc2OC)nc2ccccc21 (stereo not given),,9.28 µM (active)
O=C(N/N=C/c1ccc2c(c1)OCO2)c1ccc(Cn2cc([N+](=O)[O-])cn2)o1,-6.78% (inactive),
O=C(Nc1ccc(F)cc1)c1ccc(S(=O)(=O)NCc2cccnc2)cc1,6.72% (inactive),
CCn1c(COc2ccccc2)nnc1SCC(=O)NCc1ccco1,51% (inactive),
O=c1[nH]c(-c2cccs2)nc2ccccc12,-7.89% (inactive),
O=C1C(=O)N(CCCN2CCOCC2)C(c2ccc([N+](=O)[O-])cc2)/C1=C(\O)c1ccc2c(c1)OCCO2 (stereo not given),-23.5% (inactive),
Cc1ccc(/C=C/C(=O)OCC(=O)NCc2ccc(Cl)cc2)o1,32.4% (inactive),
NC(=O)C1(C(N)=O)OC1c1ccc(Cl)cc1Cl (stereo not given),8.12% (inactive),
O=C(NCc1ccncc1)C(=O)NCc1ccco1,10.7% (inactive),
CC1CCCCC1NC(=O)/C(C#N)=C/C=C/c1ccccc1[N+](=O)[O-] (stereo not given),,11.7 µM (active)
